Assay outcomes: PubChem, National Center for Advancing Translational Sciences (NCATS)
TDP1 inh: qHTS Assay for Inhibitors of Tyrosyl-DNA Phosphodiesterase (TDP1); actives 0.28% (n = 350,000); AID 485290, 2010; Potency, µM (doses to about 130 µM), without a hit: at the top dose activity change, negative = inhibition, most hits filed as inhibitors; recombinant TDP1, AlphaScreen DNA substrate cleavage; further: potency means the concentration at half of the fitted maximal effect; nearly all actives have a fitted effect of over 40% in size
Target sequence (Q9NUW8 whole entry, looked up): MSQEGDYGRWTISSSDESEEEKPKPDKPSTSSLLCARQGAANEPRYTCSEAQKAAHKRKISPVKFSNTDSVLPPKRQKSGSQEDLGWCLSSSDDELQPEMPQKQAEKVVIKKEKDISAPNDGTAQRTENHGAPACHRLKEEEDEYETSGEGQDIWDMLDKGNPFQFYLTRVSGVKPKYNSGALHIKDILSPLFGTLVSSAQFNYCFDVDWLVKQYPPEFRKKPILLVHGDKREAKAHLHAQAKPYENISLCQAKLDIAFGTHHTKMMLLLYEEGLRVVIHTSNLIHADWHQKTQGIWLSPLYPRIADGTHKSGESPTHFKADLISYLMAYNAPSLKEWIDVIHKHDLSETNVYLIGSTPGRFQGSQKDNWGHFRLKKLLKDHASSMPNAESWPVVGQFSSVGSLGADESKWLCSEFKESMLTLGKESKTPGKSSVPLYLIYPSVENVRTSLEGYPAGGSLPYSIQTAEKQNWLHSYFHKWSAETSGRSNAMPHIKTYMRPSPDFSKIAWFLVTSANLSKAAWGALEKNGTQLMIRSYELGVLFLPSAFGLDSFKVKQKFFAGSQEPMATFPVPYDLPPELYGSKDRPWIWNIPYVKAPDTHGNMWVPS
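Signal: AlphaScreen proximity between streptavidin donor and anti-FITC acceptor beads on intact substrate. Reaction: Tdp1 1 nM, substrate 15 nM final, 5 min RT after 15 min compound preincubation.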
TDP1 cell noCPT: qHTS for Inhibitors of human tyrosyl-DNA phosphodiesterase 1 (TDP1): qHTS in cells in absence of CPT; DT40 Tdp1-/- hTDP1 cells, no CPT, ATP luminescence, 48 h; Potency, µM (highest dose often 46.2 µM), inactives show top-dose activity change, negative = growth inhibition, hits mostly inhibitors; actives 15% (n = 420,000); further: potency means the concentration at half of the fitted maximal effect; nearly all actives have a fitted effect of over 55% in size
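Growth kinetics read by CellTiter-Glo luminescence after ≥48 hr at 37 °C. Cells: DT40 Tdp1-/- stably carrying human TDP1, 400 per well, compound exposure in the absence of CPT (DMSO vehicle).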
IL1B secr inh: qHTS for Inhibitors of Inflammasome Signaling: IL-1-beta AlphaLISA Primary Screen; activity change, % at 57.5 µM; actives 4.7% (n = 360,000); THP-1 LPS/ATP IL-1B secretion, AlphaLISA, 16 h; hits give low values; AID 743279, 2014; in the data active means activity change below about -50%; inconclusive means mostly about -30% to -49%
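THP-1 cells pretreated 1 hr with compounds (up to 57.5 uM final), then stimulated with LPS (250 ng/mL final) plus ATP (1.25 mM final); secreted IL-1B measured by AlphaLISA after 16 hr, decreased signal indicating inhibition.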
ELG1 repair inh: qHTS screen for small molecules that inhibit ELG1-dependent DNA repair in human embryonic kidney (HEK293T) cells expressing luciferase-tagged ELG1. actives 2.3% (n = 330,000). HEK293T ELG1-luciferase reporter, luminescence, 16 h; DNA damage induced by 5-fluorouridine. Potency, µM (series often up to 46.1 µM), for the others: at the top dose activity change, negative = inhibition, usual class: inhibitors; further: potency means the concentration at half of the fitted maximal effect; nearly all actives have a fitted effect of over 55% in size
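HEK293T cells expressing luciferase-tagged ELG1 (2,000/well) received 5-Fluorouridine plus compound or DMSO for 16 hr at 37 °C. Luciferase was read by ONE-Glo luminescence after 30 min at room temperature.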
Giardia killer: Small Molecules that selectively kill Giardia lamblia: qHTS | Giardia lamblia trophozoite viability | activity change, % at 7.66 µM, hits read low | actives 0.15% (n = 340,000) | AID 540267, 2011; in the data active means activity change below about -80%; inconclusive means between about -30% and that limit;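 further: parasites exposed to compound for two days anaerobically before the ATP read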
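Each well holds 100 Giardia trophozoites and compound. After two days (48 hrs) at 37 deg C in anaerobic conditions, ATP is quantified by luminescence.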
DT40 TDP1 CPT: qHTS for Inhibitors of human tyrosyl-DNA phosphodiesterase 1 (TDP1): qHTS in cells in presence of CPT; chicken DT40 Tdp1-/-;hTDP1 cells + 20 nM CPT, ATP luminescence, 48 h; Potency, µM (series often up to 46.2 µM), without a hit: at the top dose activity change, negative = growth inhibition, usual class: inhibitors; actives 12% (n = 420,000); further: potency means the concentration at half of the fitted maximal effect; nearly all actives have a fitted effect of over 55% in size
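Chicken DT40 Tdp1-/- cells stably complemented with human TDP1 were seeded at 400 cells/well in medium containing 20 nM camptothecin, exposed to pin-transferred compounds, and grown at 37 °C for at least 48 hr. Viability was read as ATP luminescence.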
Active calls of the source: *; i = inactive; ? = inconclusive; · = no result shown; [ ] = dose if it differs, or a comment. A selection: hits, their analogues and other compounds. The true share with any hit is near 19%. Unless noted, the call rests on the fitted dose curve; in most records, active means well fitted curve in the direction sought with a large enough effect; inconclusive means small, poorly fitted or top-dose-only effect, or another doubt; inactive means no such curve, though single readings can be large; an effect the other way counts as inactive or inconclusive. On the % scale 0 is the no-effect control and ±100 the full control effect.

SMILES | TDP1 inh | TDP1 cell noCPT | IL1B secr inh | ELG1 repair inh | Giardia killer | DT40 TDP1 CPT
O=C(NCc1ccccn1)Nc1ccccc1C(F)(F)F | 1% | 3% | 24 | -2% | -19 | 6%
COc1ccc(CCNC(=O)C2CC(c3cccc(F)c3)=NO2)cc1 (stereo not given) | 5% | -17% | 18 | 27% | -7 | -8%
Cc1cc(C)c2c(CC(=O)Nc3ccc(F)cc3)coc2c1 | 0% | -30% | · | · | · | ?
COc1cccc(/C=N/Nc2ccc(C(=O)O)cc2)c1O | -7% | 21µM* | 8 | ? | 6 | ?
CCOC(=O)c1cnc2cc(-c3ccc(Br)cc3)nn2c1C | · | 3% | 1 | ? | -27 | -10%
COc1cc(Cn2c3ccc(NC(=O)CCc4cccnc4)cc3c(=O)n2C)ccc1F | · | ? | 0 | · | · | 9.2µM*
COc1ccc(-c2csc(NC(=O)CCn3cnc4ccccc4c3=O)n2)cc1OC | 3% | 18µM* | ? | 7.3µM* | -2 | ?
O=C(Nc1nc(-c2ccccc2)nc2ccccc12)c1ccc(F)cc1 | 0% | ? | -4 | ? | -16 | ?
CC(O)c1nc2ccccc2n1Cc1ccccc1 (stereo not given) | 3% | 4% | 11 | 2% | 4 | -18%
CC1Cc2ccccc2N1C(=O)COC(=O)/C=C/c1ccc(F)cc1 (stereo not given) | -3% | -28% | -5 | ? | 14 | -15%
CCOc1cccc2cc(C(=O)NCc3ccccc3)c(=N)oc12 | · | ? | -28 | 23% | 31 | ?
CCCCCCC(=O)N(O)C1CC(=O)N(Cc2ccccc2)C1=O (stereo not given) | 8% | 13µM* | -87* | 15% | -1 | 13µM*
Cc1ccccc1/C=C(\C#N)c1nc(-c2ccc(Cl)cc2)cs1 | 5% | -17% | · | · | · | -5%
CCc1ccc(NC(=O)CCC(=O)N2CCSc3ccccc32)cc1 | · | ? | 14 | -1% | -14 | 21µM*
Cn1c(=O)n(C)c2cc(N3CCOCC3)c(NC(=O)c3ccc(C(C)(C)C)cc3)cc21 | 2% | ? | · | · | · | -21%
Cc1ccc(NC(=O)CN2CCC(NC(=O)Cc3ccccc3)CC2)cc1C | 6% | -15% | ? | -15% | 6 | -7%
CC(=O)OCc1c(-c2ccccc2)c2cc([N+](=O)[O-])ccc2n1C | · | 1.8µM* | 26 | ? | 26 | 3.7µM*
CCOC(=O)c1cc(-c2ccc(C)cc2)n(CCC(=O)NCCc2ccc(C)cc2)c1C | -1% | 18µM* | · | · | · | ?
COc1ccc(C(=O)Nn2c(SCC(=O)N3CCC(C)CC3)nc3ccccc3c2=O)cc1 | 1% | -21% | -53* | ? | ? | -17%
COc1cc(Nc2nc(SCC(=O)c3ccc(Br)cc3)nc3ccccc23)cc(OC)c1 | -14% | 2.9µM* | · | · | · | 5.2µM*
COc1ccc(/C(C)=N/Nc2ccccc2Cl)c(O)c1 | 40µM* | -1% | 38 | ? | -18 | -10%
Cc1cccc(C2=N[C@@H](CC(C)C)CO2)c1 | 5%[234 µM] | · | · | · | · | ·
O=C(CSc1nnc(-c2ccc(S(=O)(=O)N3CCCC3)cc2)o1)NCc1ccco1 | -1% | -20% | 50 | -18% | 6 | -25%
COc1ccc(C(C(=O)NC2CCCC2)N(C(=O)c2snc(-c3ccc(F)cc3)c2N)c2ccc(F)cc2)cc1 (stereo not given) | 4% | 15µM* | 47 | 1% | -1 | 9.2µM*
